Only a selection was taken, and hits are over-represented in it overall.
Cycloheximide cs – Cycloheximide Counterscreen for Small Molecule Inhibitors of Shiga Toxin | cell reporter, cycloheximide protein synthesis inhibition counterscreen | max response, % | hit rate 12% among 300,000 | AID 2314, 2010; in the data active = max response mostly above about 13%, no sharp cut-off; inactive = mostly below about 14%; also: read at 38.3 µM for the half of the compounds with a filed dose
AMA1 RON2 block – qHTS for Inhibitors of AMA1-RON; Towards Development of Antimalarial Drug Lead: Primary Screen. Potency, µM (titrated, usually from 58.2 µM), actives largely listed as inhibitors. hit rate 0.2% among 360,000. AlphaScreen AMA1-biotinylated RON2 peptide binding. AID 720542, 2013; also: nearly all actives have a fitted effect of over 45% in size
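AMA1 (3D7) with his tag at 25 nM final met compounds first, then biotinylated RON2 peptide at 25 nM; detection used donor plus acceptor beads, 10 µg/mL apiece, read by AlphaScreen after 30 min at room temperature.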
AmpC detergent – qHTS Inhibitors of AmpC Beta-Lactamase (assay with detergent) | hit rate 0.041% among 370,000 | Potency, µM (highest dose often 114 µM), actives largely listed as inhibitors | P00811 | AmpC hydrolysis of nitrocefin, absorbance 480 nm, 0.01% Triton; also: nearly all actives have a fitted effect of over 25% in size
Target sequence (P00811 whole entry, looked up): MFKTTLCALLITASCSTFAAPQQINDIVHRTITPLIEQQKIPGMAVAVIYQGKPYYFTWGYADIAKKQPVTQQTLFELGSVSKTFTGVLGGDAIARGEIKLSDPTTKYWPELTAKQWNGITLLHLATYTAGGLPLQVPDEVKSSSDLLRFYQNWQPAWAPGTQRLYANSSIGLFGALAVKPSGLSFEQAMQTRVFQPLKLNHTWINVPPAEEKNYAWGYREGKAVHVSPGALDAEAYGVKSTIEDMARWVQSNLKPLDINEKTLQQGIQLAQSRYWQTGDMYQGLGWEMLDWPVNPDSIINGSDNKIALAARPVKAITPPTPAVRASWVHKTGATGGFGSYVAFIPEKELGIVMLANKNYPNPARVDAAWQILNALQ
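20 mM phosphate pH 7.0 + 0.01% (detergent screen) or 0.0001% Triton X-100; 5.3 nM AmpC reagent; cpd preinc 15 min RT; nitrocefin (800 uM stock) to start; A480 q20 s × 4 min; Activity was normalised to no-enzyme and no-compound control wells.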
Shiga inhibitor – A qHTS for Small Molecule Inhibitors of Shiga Toxin; Vero cells, Shiga toxin protein synthesis inhibition reporter; inhibition, % at 38.7 µM; hit rate 9.2% among 290,000; AID 2315, 2010; in the data active = inhibition mostly above about 28%, no sharp cut-off; inactive = mostly below about 43%
SARS PLpro yeast – qHTS of Yeast-based Assay for SARS-CoV PLP | S. cerevisiae expressing SARS-CoV PLpro, growth rescue | Potency, µM (doses to about 32.9 µM), most hits filed as activators | hit rate 0.19% among 330,000; calls by dose curve; also: nearly all actives have a fitted effect of over 55% in size
AmpC inh no detg – qHTS Inhibitors of AmpC Beta-Lactamase (assay without detergent); P00811; AmpC nitrocefin hydrolysis, absorbance 480 nm, 0.0001% Triton; Potency, µM (doses to about 57.1 µM), actives largely listed as inhibitors; hit rate 0.52% among 330,000; AID 485341, 2010; also: nearly all actives have a fitted effect of over 20% in size
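20 mM phosphate pH 7.0 + 0.01% (detergent screen) or 0.0001% Triton X-100; 5.3 nM AmpC reagent; cpd preinc 15 min RT; nitrocefin (800 uM stock) to start; A480 q20 s × 4 min; Activity was normalised to no-enzyme and no-compound control wells.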
Each line names hits and unclear results; the compound was inactive in the other large screens; ! = not confirmed by another sample. Unless noted, calls follow the shape of the dose curve; as a rule, active = well fitted curve in the direction sought with a large enough effect; inconclusive = small, poorly fitted or top-dose-only effect, or another doubt; inactive = no such curve, though single readings can be large; an effect the other way counts as inactive or inconclusive.

COC(c1ccccc1)c1c(-c2ccccc2)nn(C)c1Cl (stereo not given)	none
O=C1CN(C(=O)N[C@@H](Cc2ccccc2)C(=O)N[C@@H](Cc2ccccc2)C(=O)O)c2ccccc2N1	none
C#CCN(CC=C)C(=O)c1ccc2nc(C3CCCCC3)oc2c1	Cycloheximide cs 19, AmpC detergent inconclusive
Cc1ccc(SCCC(=O)N2CCCC2)cc1	Cycloheximide cs 43, Shiga inhibitor 86
CC(/C=C/c1ccccc1)=N/O	Cycloheximide cs 19
CC(C)C[C@@H](CO)N1CCNCCC1=O	none
Cc1ccccc1Cn1ccc(NC(=O)c2nn(C)cc2[N+](=O)[O-])n1	AmpC detergent inconclusive
COC(=O)C1=C[C@@H](C(=O)OC)C2C3=C(C(=O)[C@]2(CC(C)C)NC(=O)c2ccccc2)[C@H](C)n2c(=O)n(C)c(=O)n2[C@@H]3C1 (stereo not given in full)	none (no result: AMA1 RON2 block, AmpC detergent, SARS PLpro yeast, AmpC inh no detg)
Cc1ccc(CNC(=O)c2ccc(N3CCC4(CC3)CC(c3cccc(Br)c3)=NO4)c(NC(=O)c3ccccc3)c2)cc1	none (no result: Cycloheximide cs, Shiga inhibitor)
COc1cccc(/C=N/NC(=S)Nc2cccc(C(=O)O)c2)c1	Cycloheximide cs 36, Shiga inhibitor 95
COc1ccc(C(=O)Oc2cccc(/C=N/NC(N)=S)c2)cc1	Cycloheximide cs 16, Shiga inhibitor 51
Cc1ccc2cc(CCNC(=O)c3cccs3)c(=O)[nH]c2c1	Cycloheximide cs 25
O=C(O)CC/C(=C\c1ccc(Cl)c([N+](=O)[O-])c1)c1nc2ccccc2s1	none
Cc1ccccc1NC(=S)N(CCN1CCCCCC1)Cc1cccs1	none
CCc1ccccc1N1CC(c2nc3ccccc3n2CC(C)C)CC1=O (stereo not given)	none (no result: Cycloheximide cs, AMA1 RON2 block, Shiga inhibitor, SARS PLpro yeast, AmpC inh no detg)
CC/C(=C\c1oc2cc3ccccc3cc2[n+]1CC)Nc1ccccc1	AmpC detergent inconclusive
N=c1scc(-c2ccccc2)n1/N=C/c1ccco1	Cycloheximide cs 46, AmpC detergent inconclusive, Shiga inhibitor 72
CCCCC(=O)Nc1ccc(NC(=O)C(C)C)cn1	Cycloheximide cs 26, AmpC detergent inconclusive, Shiga inhibitor 73
Nc1nnc(SCC(=O)Nc2ccc3c(c2)OCCO3)s1	none
O=C(NCc1ccc(Cl)c(Cl)c1)c1ccc2c(c1)OCO2	none
COCCSc1ccccc1C(=O)Nc1ccc2c(c1)OCO2	none
Nc1c(-c2ccc(Cl)cc2)cnc2ncnn12	none
CN1C(=O)/C(=C\c2cc(N=Nc3ccccc3)ccc2O)SC1=S	none
Cc1ccc(NC(=O)c2ccc(CN3CCN(C)CC3)cc2)cc1Nc1nccc(-c2cccnc2)n1	Cycloheximide cs 27! (no result: AmpC detergent, SARS PLpro yeast, AmpC inh no detg)
O=C(c1ccco1)N1CCN(c2ncnc3c2oc2ccccc23)CC1	Cycloheximide cs 41.1, Shiga inhibitor 63.4
O=C(COc1ccccc1)N1CCN(Cc2c[nH]c3ccccc23)CC1	none
Cc1cc(=O)oc2ccc(OCC(=O)NCc3ccco3)cc12	none
COc1ccc2c(c1)CCc1c(C(=O)Nc3c(C)nn(Cc4ccc(Cl)cc4)c3C)noc1-2	none (no result: Cycloheximide cs, AMA1 RON2 block, Shiga inhibitor, SARS PLpro yeast, AmpC inh no detg)
CCS(=O)(=O)c1cc([N+](=O)[O-])c(Sc2ccccc2NC(C)=O)s1	Cycloheximide cs 14.4
CCc1ccccc1Nc1ncnc2c1cnn2-c1ccc(Cl)cc1	none (no result: Cycloheximide cs, AMA1 RON2 block, Shiga inhibitor, SARS PLpro yeast, AmpC inh no detg)
COC(=O)CCN(C(=O)C1CCN(S(=O)(=O)c2c(C)noc2/C=C/c2ccccc2F)CC1)c1ccccc1	none (no result: Cycloheximide cs, AMA1 RON2 block, Shiga inhibitor, SARS PLpro yeast, AmpC inh no detg)
CC(=O)Nc1ccc(OCC(O)CN2C(C)CCCC2C)cc1 (stereo not given)	Cycloheximide cs 19.9
CN1CCCC(OC(=O)c2ccc(C(C)(C)C)cc2)C1 (stereo not given)	Cycloheximide cs 18
Cc1cccc(NC2SC(=O)N(c3ccccc3)C2=O)c1 (stereo not given)	Cycloheximide cs 53, Shiga inhibitor 71
N#C/C(=C\c1ccc(OCc2ccc(C(=O)O)cc2)cc1)C(=O)N1CCOCC1	Cycloheximide cs 99, Shiga inhibitor 179
COc1ccccc1N=CC=C1OC(C)(C)C(C)(C)O1	Cycloheximide cs 10
Cc1ccccc1N1CCN(C2CCCN(C(=O)CSc3ccccn3)C2)CC1 (stereo not given)	none (no result: Cycloheximide cs, AmpC detergent, Shiga inhibitor, SARS PLpro yeast, AmpC inh no detg)
O=C(CCCCCCC(=O)NCc1ccccc1)NCc1ccccc1	none
CCOc1ccc(C(=O)/C=C/c2ccc(SC)cc2)cc1	none
CC(C)Cc1cc(C(=O)NCc2ccco2)no1	Cycloheximide cs 32, Shiga inhibitor 52
O=C(Nc1nc2ccccc2[nH]1)c1cc(F)cc(F)c1	Cycloheximide cs 67.5, Shiga inhibitor 67.4
COc1ccccc1Nc1ccc([N+](=O)[O-])cc1N	none
COC(=O)c1cc2c(C)nn(-c3ccccc3)c2s1	none
COc1ccc(Nc2ccnc3ccccc23)cc1	Cycloheximide cs 18
CC1(C)Cc2c(sc3ncnc(N)c23)CO1	none
Cc1ccccc1OCc1nc(-c2ccccc2)no1	Cycloheximide cs 38.9, Shiga inhibitor 66.5
CC(C)(C)c1ccc(C(=O)C2CCCN(C(=O)C3CCOCC3)C2)cc1 (stereo not given)	none
CCOc1ccc2[nH]c3ncccc3c(=O)c2c1	Shiga inhibitor 40
COc1ccccc1N=C1NC(=O)/C(=C/c2ccc(N(C)C)cc2)S1	Cycloheximide cs 41, Shiga inhibitor 56
O=C(O)c1ccc(N/N=C/c2ccc(-c3cccc(Cl)c3)o2)cc1	Cycloheximide cs 60, Shiga inhibitor 82
CC(C)c1cc2cc3ccc(=O)oc3cc2o1	Cycloheximide cs 33, Shiga inhibitor 64
O=[N+]([O-])c1ccc(/C=N/N2CCCCC2)cc1	Cycloheximide cs 34.3, AMA1 RON2 block inconclusive, Shiga inhibitor 127.5
O=C(O)Cn1cc(C(=O)c2cccs2)c2ccccc21	AmpC detergent inconclusive
O=C(O)c1cccc(-c2ccc(/C=N/Nc3ccc([N+](=O)[O-])cc3)o2)c1	Cycloheximide cs 17
O=C(COc1ccc(Br)cc1CO)Nc1ccc(S(=O)(=O)N2CCCC2)cc1	none (no result: Cycloheximide cs, Shiga inhibitor)
COc1ccc(Cc2nc3ccc(C(=O)NCc4cc(C)no4)cc3o2)cc1OC	none
CCOC(=O)C1(Cc2ccccc2C)CCCN(C(=O)COC)C1 (stereo not given)	Cycloheximide cs 23.1, AmpC detergent inconclusive, Shiga inhibitor 40.8
O=C(NCc1ccc(Cl)cc1)c1cnn2ccccc12	Cycloheximide cs 56, AmpC detergent inconclusive, Shiga inhibitor 80
O=C(Oc1ccc(C(=S)N2CCOCC2)cc1)c1cccc([N+](=O)[O-])c1	none
